{"source": "PubChem BioAssay AID602410", "about": "(Johns Hopkins Ion Channel Center, 2012)", "note": "Among all 340,000 compounds or so, about 2,800 (0.82%) were called active.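 How the source made its calls: active means B-score under library mean minus 4 SD, starting fluorescence ratio at most library mean plus 5 SD; inactive means the rest.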 Many of the other results were omitted from the sample, so actives are more common in it than they were."}
{"target": "Potassium channel subfamily K member 3 (Homo sapiens) (UniProt O14649)", "sequence (O14649 whole entry, looked up)": "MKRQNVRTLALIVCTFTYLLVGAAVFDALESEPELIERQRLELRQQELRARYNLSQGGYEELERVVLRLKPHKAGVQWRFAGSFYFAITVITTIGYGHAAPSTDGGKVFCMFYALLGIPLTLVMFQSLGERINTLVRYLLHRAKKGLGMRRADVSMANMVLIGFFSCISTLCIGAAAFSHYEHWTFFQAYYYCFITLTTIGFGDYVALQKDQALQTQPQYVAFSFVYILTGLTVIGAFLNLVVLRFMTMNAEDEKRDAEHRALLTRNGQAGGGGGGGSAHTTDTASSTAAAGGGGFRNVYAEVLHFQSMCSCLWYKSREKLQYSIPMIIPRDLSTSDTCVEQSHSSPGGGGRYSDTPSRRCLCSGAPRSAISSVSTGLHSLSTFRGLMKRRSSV", "experiment": "blockers of TASK1 two-pore potassium channel – CHO cells, FluxOR thallium flux, B-score, primary screen (AID 602410);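 on B-score: more negative B-score means stronger inhibition of thallium flux through KCNK3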", "conditions": "CHO-KCNK3 thallium flux, FluxOR fluorescence, at 10 µM; active compounds read low"}
{"compound": "Cc1ccc(NC(=O)COC(=O)CNC(=O)c2ccc(Cl)cc2Cl)cc1S(=O)(=O)N1CCOCC1", "B-score": "-10.7 (active)"}
{"compound": "CC(Nc1nc(N2CCCC2)nc2ccccc12)c1ccccc1", "note": "(centres undefined)", "B-score": "inactive"}
{"compound": "COc1cccc(-c2nn(C)c3sc(C(=O)N4CCN(c5ccccc5)CC4)cc23)c1", "B-score": "inactive"}
{"compound": "N#C/C(=C\\C1=C(N2CCOCC2)C(=C\\c2ccccc2)/CC1)C(=O)Nc1ccccc1F", "B-score": "inactive"}
{"compound": "COc1ccccc1N1CCN(/N=C\\C(Br)=C\\c2ccccc2)CC1", "B-score": "-9.41 (active)"}
{"compound": "Cc1ccc(NC(=O)c2cc([N+](=O)[O-])ccc2Cl)c(O)c1", "B-score": "-10.1 (active)"}
{"compound": "O=C(COC(=O)c1cccs1)NCc1cccs1", "B-score": "inactive"}
{"compound": "Cc1cc(C)nc(NNC2=CC(=O)CC(C)(C)C2)n1", "B-score": "inactive"}
{"compound": "c1ccc2c(NCC3CCCO3)nc(-c3ccncc3)nc2c1", "note": "(centres undefined)", "B-score": "inactive"}
{"compound": "CN(CCNC(=O)c1cc2c(-c3ccccc3F)nn(C)c2s1)C1CCCCC1", "B-score": "inactive"}
{"compound": "CCN(C[C@H]1N[C@@](CC)(C(=O)OC)[C@H]2C(=O)N(Cc3ccccc3)C(=O)[C@@H]12)S(=O)(=O)c1ccccc1", "B-score": "inactive"}
{"compound": "CCOC(=O)C1=C(CN2CCc3ccccc32)NC(=O)NC1c1cc(C)ccc1C", "note": "(centres undefined)", "B-score": "inactive"}
{"compound": "Cc1c(S(=O)(=O)NC(C)c2ccccc2)c(=O)n(C)c(=O)n1C", "note": "(centres undefined)", "B-score": "inactive"}
{"compound": "Cc1ccc(CSc2nc3[nH]ncc3c(=O)[nH]2)cc1", "B-score": "inactive"}
{"compound": "Cc1cc(=O)oc2c(C)c(OC(C)C(=O)NC3CCN(Cc4ccccc4)CC3)ccc12", "note": "(centres undefined)", "B-score": "inactive"}
{"compound": "Cc1cccc(C(=O)N2CCN(S(=O)(=O)N3CCCCC3)CC2)c1", "B-score": "inactive"}
{"compound": "C=C1CCC(N(O)c2cc(C)on2)C(=C)CCC2C1CC2(C)C", "note": "(centres undefined)", "B-score": "inactive"}
{"compound": "CC(C)N1CCC(NC(=O)Nc2ccccc2)CC1", "B-score": "inactive"}
{"compound": "COC(=O)CN1C(=O)[C@H]2[C@@H](/C=C/c3ccccc3)N3C(=O)CN(CC4CC4)C(=O)[C@@]3(Cc3ccccc3)[C@H]2C1=O", "B-score": "inactive"}
{"compound": "Cc1ccc(S(=O)(=O)N(CC(O)CN2C(=O)NC(C)(C)C2=O)c2cccc([N+](=O)[O-])c2)cc1", "note": "(centres undefined)", "B-score": "inactive"}
{"compound": "CCOc1ccc(CN(Cc2ccco2)S(=O)(=O)c2ccc(-n3cnnn3)c(OC)c2)cc1", "B-score": "inactive"}
{"compound": "CCOc1ccc(S(=O)(=O)N(CC(=O)NCC(F)(F)F)Cc2ccco2)cc1", "B-score": "inactive"}
{"compound": "C#CC(C)(C)NC(=O)c1cnc(-c2ccccc2)nc1-c1ccccc1", "B-score": "inactive"}
{"compound": "c1ccc(C2c3[nH]c4ccccc4c3CCN2Cc2cccn2-c2cccnc2)nc1", "note": "(centres undefined)", "B-score": "inactive"}
{"compound": "CCc1cc(-c2n[nH]c(=S)n2CC(C)C)cs1", "B-score": "inactive"}
{"compound": "COC(=O)[C@@H]1CC(O)CN1C(=O)C12CC3CC(CC(C3)C1)C2", "note": "(some centres undefined)", "B-score": "inactive"}
{"compound": "Cc1nc(N)sc1N=Nc1c(C)n(C)n(-c2ccccc2)c1=O", "B-score": "inactive"}
{"compound": "CC(C)OCCCNC(=O)c1ccc(C2SCC(=O)N2Cc2ccco2)cc1", "note": "(centres undefined)", "B-score": "inactive"}
{"compound": "Cc1nc(N2CCC(C)CC2)c2c(C)c(C(=O)Nc3cc(F)ccc3C)sc2n1", "B-score": "inactive"}
{"compound": "CC(C)N(Cc1nc(-c2ccc3c(c2)OCO3)no1)CC1CCC(=O)N1", "note": "(centres undefined)", "B-score": "inactive"}
{"compound": "COc1ccc(CC(=O)Nc2nc(-c3ccc(F)c(F)c3)cs2)cc1OC", "B-score": "-12.4 (active)"}
{"compound": "N/C(=N\\OC(=O)CCn1cccc(C(F)(F)F)c1=O)c1ccc(OC(F)(F)F)cc1", "B-score": "inactive"}
{"compound": "CCOc1ccc(C2c3[nH]c4ccccc4c3CCN2Cc2cccn2-c2ncccn2)cc1", "note": "(centres undefined)", "B-score": "-8.75 (active)"}
{"compound": "Cc1cc(OC(=O)c2c(Cl)cccc2Cl)nc(C)n1", "B-score": "inactive"}
{"compound": "Cc1cc(C)c(NC(=O)C[N+](C)(C)CC(O)COc2cccc3ccccc23)c(C)c1", "note": "(centres undefined)", "B-score": "inactive"}
{"compound": "C/C(=N\\Nc1ccc([N+](=O)[O-])cc1)c1ccc(-n2nncc2C(C)(C)C)cc1", "B-score": "inactive"}
{"compound": "O=C(NCCCO)c1cc2c([nH]c3ccccc32)c(-c2ccc(F)cc2)n1", "B-score": "inactive"}
{"compound": "CCc1ccc2nc3sc(C(=O)Nc4nnc(CC)s4)c(N)c3cc2c1", "B-score": "-9.98 (active)"}
{"compound": "O=C(CC1NCCNC1=O)Nc1ccc(Oc2ccccc2)cc1", "note": "(centres undefined)", "B-score": "inactive"}
{"compound": "COc1ccc(Oc2cn[nH]c2-c2ccc(OC)cc2O)cc1", "B-score": "inactive"}
{"compound": "Cc1cccc2cc3c(N)c(C(=O)N4CCCc5ccccc54)sc3nc12", "B-score": "inactive"}
{"compound": "C[C@H](O)[C@@H]1C(=O)N2CCc3ccc(N4CCOCC4)cc3[C@@H]2C[C@@H]1N(C)C(=O)C(C)(C)C", "B-score": "inactive"}
{"compound": "COc1ccc(N2CCN(C(=O)CNC(=O)c3ccc(Br)o3)CC2)cc1", "B-score": "inactive"}
{"compound": "Cc1cc2c(=O)n(CC(=O)NCC(=O)Nc3ccc(C(C)C)cc3)cnc2s1", "B-score": "inactive"}
{"compound": "Cc1ccc(C(=O)N/N=C\\c2cc(Br)c(Br)o2)cn1", "B-score": "inactive"}
{"compound": "CCn1c(SCC(=O)NC2CCCC2)nnc1-c1ccoc1C", "B-score": "inactive"}
{"compound": "Cc1cccc(NC(=O)c2sc3nc4c(c(-c5ccco5)c3c2N)CCC4)c1", "B-score": "-11.4 (active)"}
{"compound": "CCOC(=O)N1CCN(Cc2nc3cc(NC(=O)CC)ccc3n2CC)CC1", "B-score": "inactive"}
{"compound": "COc1ccccc1-c1c(C#N)c(N)nc2c1CCC2", "B-score": "inactive"}
{"compound": "Cc1cccc(C2c3c(n(C)c(=O)n(C)c3=O)N=C3c4ccccc4C(=O)C32)c1", "note": "(centres undefined)", "B-score": "inactive"}
{"compound": "S=C(Nc1cccc(Br)c1)N1CCn2cccc2C1c1cccnc1", "note": "(centres undefined)", "B-score": "-9.52 (active)"}
{"compound": "Cc1cc(OCCCCOc2ccc(C#N)cc2)ccc1[N+](=O)[O-]", "B-score": "-9.68 (active)"}
{"compound": "CC(C(=O)NCC1CCCCC1)N(C)Cc1cccc(Cl)c1", "note": "(centres undefined)", "B-score": "-8.9 (active)"}
{"compound": "COc1cccc(/C=N/Nc2ccc(S(=O)(=O)Nc3ccccc3C(=O)O)cc2[N+](=O)[O-])c1O", "B-score": "inactive"}
{"compound": "CC(C)Nc1nnc(SCC(=O)/C=C2\\N(C)c3ccccc3C2(C)C)s1", "B-score": "inactive"}
{"compound": "Cc1ccc(C(=O)N/C(=C\\c2cn(S(=O)(=O)N(C)C)c3ccccc23)C(=O)N2CCCC2)cc1", "B-score": "inactive"}
{"compound": "O=C(CC1CCCCC1)Nc1c2c(nn1-c1ccc(F)cc1)CS(=O)(=O)C2", "B-score": "inactive"}
{"compound": "O=C(CC1NCCNC1=O)Nc1cc(Cl)cc(Cl)c1", "note": "(centres undefined)", "B-score": "inactive"}
{"compound": "CCc1ccc(N2CC(C(=O)N3CCCCCC3)CC2=O)cc1", "note": "(centres undefined)", "B-score": "inactive"}
{"compound": "Cc1cc(C)c2cc(CN(Cc3nnnn3Cc3ccc(F)cc3)C3CCCC3)c(=O)[nH]c2c1", "B-score": "inactive"}
{"compound": "O=C1NC(c2ccncc2)Nc2sc3c(c21)CCCC3", "note": "(centres undefined)", "B-score": "inactive"}
{"compound": "COc1ccc(CC(=O)N[C@@H](CCSC)c2nc3ccccc3[nH]2)cc1", "B-score": "inactive"}
{"compound": "CC1CCc2sc(C(=O)NCC(c3ccco3)N3CCCCC3)cc2C1", "note": "(centres undefined)", "B-score": "inactive"}
{"compound": "O=C1C(Cl)=C(Oc2ccccc2)C(=O)c2ccccc21", "B-score": "inactive"}
{"compound": "COc1ccc([N+](=O)[O-])cc1-c1nc2ccccc2nc1-c1ccccc1", "B-score": "-12 (active)"}
{"compound": "CC(NC(=O)Cn1cc(C(F)(F)F)cc(Cl)c1=O)c1ccccc1", "note": "(centres undefined)", "B-score": "inactive"}
{"compound": "CCOc1ccc(S(=O)(=O)N2CCC(C(=O)OCc3ccc(OC)cc3)CC2)cc1", "B-score": "inactive"}
{"compound": "Cc1ccc(OCCOc2cccc(/C=N/NC(N)=O)c2)cc1", "B-score": "inactive"}
{"compound": "O=C(CCl)N(Cc1cccc([N+](=O)[O-])c1)c1cccc(Cl)c1", "B-score": "inactive"}
{"compound": "Cc1ccc2nc(N3C(=O)C(O)=C(C(=O)c4ccco4)C3c3cccc(O)c3)sc2c1", "note": "(centres undefined)", "B-score": "inactive"}
{"compound": "CCNC(=O)CC1C(=O)N(c2ccc(OC)cc2)C(=O)N1CCOC", "note": "(centres undefined)", "B-score": "inactive"}
{"compound": "COc1cc(C(=O)NCC(=O)NCCSc2ccc(Br)cc2)cc(OC)c1OC", "B-score": "inactive"}
{"compound": "COc1ccc(-c2nc(CN3CCN(c4ncccn4)CC3)c(C)o2)cc1C", "B-score": "inactive"}
{"compound": "CS(=O)(=O)N1CCCC(C(=O)N2CCOCC2)C1", "note": "(centres undefined)", "B-score": "inactive"}
{"compound": "CC(=O)Nc1ccccc1OC(C)C(=O)N1CCC(C)CC1", "note": "(centres undefined)", "B-score": "inactive"}
{"compound": "O=C(OCC(O)C(O)COC(=O)c1ccccc1)c1ccccc1", "note": "(centres undefined)", "B-score": "inactive"}
{"compound": "CCOc1ccc2[nH]c(=O)c(CN(Cc3nnnn3Cc3ccccc3)CC3CCCO3)cc2c1", "note": "(centres undefined)", "B-score": "inactive"}
{"compound": "CCCCn1c(N)c(N(CCOC)C(=O)c2cccc(S(=O)(=O)N3CCCCC3)c2)c(=O)[nH]c1=O", "B-score": "inactive"}
{"compound": "COc1ccc(Cl)cc1NC(=O)CN(C)C(=O)c1cc(-c2cccs2)nn1-c1ccccc1", "B-score": "inactive"}
{"compound": "CN(c1ccccc1)S(=O)(=O)c1cccc(NC(=O)Cc2ccc(Cl)cc2)c1", "B-score": "-10.7 (active)"}
{"compound": "c1ccc(-c2cc(N3CCCCC3)c3ccccc3n2)cc1", "B-score": "inactive"}
{"compound": "CCN1CCN(CCNC(=O)c2ccc(/C=C3/Sc4ccccc4N(Cc4cccc(C)c4)C3=O)cc2)CC1", "B-score": "-11.5 (active)"}
{"compound": "CC1(c2ccccc2)NC(=O)N(CC(=O)Nc2cc(Cl)ccc2N2CCOCC2)C1=O", "note": "(centres undefined)", "B-score": "inactive"}
{"compound": "CCOC(=O)c1cc2cc(-c3c(C(=O)OCC)oc4cc(O)cc(O)c4c3=O)ccc2o1", "B-score": "-9.55 (active)"}
{"compound": "COc1ccc(CC(=O)NCc2nnc(SCC(=O)Nc3nccs3)n2C)cc1", "B-score": "inactive"}
{"compound": "CC(=O)c1c(Nc2ccccc2)sc(C(=O)c2ccccc2)c1C", "B-score": "inactive"}
{"compound": "COc1ccc(C(CCNCc2ccccc2F)c2ccc(F)cc2)cc1", "note": "(centres undefined)", "B-score": "inactive"}
{"compound": "COc1cc(/C=C(\\C#N)c2nc3ccccc3[nH]2)ccc1O", "B-score": "-8.85 (active)"}
{"compound": "COc1ccccc1N1CCN(C(=O)c2cc3c(-c4ccc(Cl)cc4)nn(C)c3s2)CC1", "B-score": "-10.1 (active)"}
{"compound": "CC1CCCN(CC(=O)Nc2cc(Cl)ccc2Oc2ccccc2)C1", "note": "(centres undefined)", "B-score": "-11.4 (active)"}
{"compound": "COC(=O)C1=C(C)N(C(C)c2ccccc2)C(=O)/C1=C\\c1ccco1", "note": "(centres undefined)", "B-score": "-9.57 (active)"}
{"compound": "COc1ccc(OC)c(NC(=O)c2sc3nc(C)cc(C)c3c2N)c1", "B-score": "inactive"}
{"compound": "C/C(=N/NC(=O)c1ccn(C)n1)c1ccncc1", "B-score": "inactive"}
{"compound": "Fc1ccc(Cn2nnnc2C(c2cccs2)N2CCCCCC2)cc1", "note": "(centres undefined)", "B-score": "inactive"}
{"compound": "CCOC(=O)[C@@H]1[C@H]2COc3ccc(Br)cc3[C@H]2N2C(=O)N(c3ccc(C)cc3)C(=O)[C@@]12C", "B-score": "inactive"}
{"compound": "COc1ccc(N2CCN(CCNC(=O)Nc3cc(Cl)ccc3Cl)CC2)cc1", "B-score": "inactive"}
{"compound": "COc1ccc(NC(=O)CN(C)C(=O)/C=C/c2cn(Cc3ccccc3)nc2-c2cccnc2)cc1", "B-score": "inactive"}
{"compound": "CC(C)(C)N1CC(c2nc3ccccc3n2Cc2ccc(F)cc2)CC1=O", "note": "(centres undefined)", "B-score": "inactive"}
{"compound": "CC(=O)Nc1ccc(S(=O)(=O)N(CCc2ccccc2)CC(=O)N/N=C/c2ccc(C(=O)O)cc2)cc1", "B-score": "inactive"}
{"compound": "CCCCC(NC(=O)c1cccc(Br)c1)C(=O)O", "note": "(centres undefined)", "B-score": "inactive"}
{"compound": "Cc1c(C(=O)N2CCCc3ccccc32)sc2nc(-c3ccccc3)cn12", "B-score": "-9.27 (active)"}
{"compound": "CSCc1cc(N(C)C)nc(SCc2ccc(Cl)cc2Cl)n1", "B-score": "-9.62 (active)"}
{"compound": "Cc1ccc(C(CNC(=O)Nc2ccccc2)N2CCN(C)CC2)cc1", "note": "(centres undefined)", "B-score": "inactive"}
{"compound": "CCc1nc(SCC(=O)NNC(=O)c2ccc(C)cc2)c2ccccc2n1", "B-score": "-8.73 (active)"}
